ALDH1A1 block: blocks purified human ALDH1A1 activity. P00352. Purified ALDH1A1, NADH fluorescence, propionaldehyde substrate. Potency, µM (doses to about 75.3 µM), without a hit: at the top dose activity, negative = inhibition, most hits filed as inhibitors. 220,000 tested, 7.3% active. AID 1030;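 also: potency is read from the fitted curve at half-maximal effect; plate controls were no enzyme wells and a reference inhibitor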
Target sequence (P00352 whole entry, looked up): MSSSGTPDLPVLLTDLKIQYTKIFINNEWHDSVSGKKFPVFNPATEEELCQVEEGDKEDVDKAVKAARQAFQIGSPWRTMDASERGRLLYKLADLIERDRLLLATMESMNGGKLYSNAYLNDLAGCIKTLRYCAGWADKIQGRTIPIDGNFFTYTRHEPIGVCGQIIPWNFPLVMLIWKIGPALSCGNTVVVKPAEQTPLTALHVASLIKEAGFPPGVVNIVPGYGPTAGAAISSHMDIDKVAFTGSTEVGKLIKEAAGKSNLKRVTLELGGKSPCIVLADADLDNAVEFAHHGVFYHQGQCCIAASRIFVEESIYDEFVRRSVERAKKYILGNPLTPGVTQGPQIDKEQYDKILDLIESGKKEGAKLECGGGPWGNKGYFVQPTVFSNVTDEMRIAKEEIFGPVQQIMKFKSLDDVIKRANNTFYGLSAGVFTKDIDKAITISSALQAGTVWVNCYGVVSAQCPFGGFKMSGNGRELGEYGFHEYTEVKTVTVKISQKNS
IMPase Li cell: IMPase inhibition in cells with lithium potentiation; CHO-M1 cells, IP1 TR-FRET (IP-One), carbachol + lithium; Potency, µM (highest dose often 59.4 µM), for inactives: at the top dose activity, negative = IMPase inhibition, usual class: inhibitors; 210,000 tested, 0.35% active; active = well fitted inhibition curve with a large enough effect; inconclusive = small, poorly fitted or top-dose-only effect; inactive = no such curve, though single readings can be large or run the other way;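 also: IP1 builds up when IMPase is blocked and the TR-FRET signal falls; potency is read from the fitted curve at half-maximal effect; plate controls were basal vehicle for no effect and high inhibitor control for full effect; nearly all actives have a fitted effect of over 50% in size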
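CHO cells stably expressing M1 receptor (2000/well, cultured 16–30 h) treated 30 min at 37C with compound plus low lithium. Cytosolic IP1 by TR-FRET (665/620 ratio and 620 channel) after 10 min lysis; AC50 by Hill fit.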
IMPase cell inh: cell-permeable inhibitors of inositol monophosphatase (IMPase). inhibition (IP1 accumulation), % at 46.1 µM. 120,000 tested, under 10 active. CHO-M1 cells, IP1 accumulation, HTRF TR-FRET ratio. P97697; active = well fitted curve in the direction sought with a large enough effect in the signal ratio, not every such curve was filed as active; inconclusive = small, poorly fitted or top-dose-only effect, or a change in a side signal; inactive = no such curve, though single readings can be large or run the other way; the % refers to the signal ratio;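 also: cells stimulated with carbachol in lithium chloride buffer; plate controls were DMSO basal wells for no effect and reference inhibitor wells for full effect; higher means more IMPase inhibition seen as more IP1 and lower FRET ratio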
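Carbachol-driven Gq signalling in CHO-M1 cells (2000/well) generates IP1. Compounds that block IMPase raise IP1 and so reduce the FRET signal from Eu-anti-IP1 and d2-IP1 after a 10 min room-temperature lysis.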
HPGD block: inhibitors of human 15-hydroxyprostaglandin dehydrogenase (HPGD); P15428; purified HPGD, NADH fluorescence kinetic, PGE2 substrate; Potency, µM, without a hit: at the top dose activity change, negative = inhibition, usual class: inhibitors; 150,000 tested, 4.3% active; AID 894; also: potency is read from the fitted curve at half-maximal effect
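NADH formation kinetics: reaction with 30 uM PGE2 and 1 mM NAD+ (final), 20 nM enzyme, Tris-HCl pH 8 with Tween 20, after 15 min compound preincubation at room temperature. Fluorescence change, last versus first of five reads.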
PNC assembly inh: perinucleolar compartment assembly inhibition | PC3M PTB-GFP, PNC prevalence imaging, 16 h; hits give low values | activity change (PNC), negative = inhibition, % at 10 µM | 140,000 tested, 3.1% active | AID 2417;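 active = readout at or below -70, meaning at least 70% loss of cells showing the perinucleolar compartment, a nuclear body marking cancer cells; inconclusive = readout between -30 and a set limit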;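 also: plate controls were DMSO wells for no effect and camptothecin positive control wells for full effect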
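PC3M cells stably expressing PTB-GFP, 750–1000 cells/well, treated 16 h at 37 °C with compound (23 nl of library stock), in duplicate. After paraformaldehyde fixation and Hoechst stain, imaged at 20x; PNC prevalence scored by image analysis.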
* hit, by the source's call; ? = inconclusive; / = no result given; ! = a repeat was not active; [ ] = dose if it differs, or a comment. The list is not random: actives were taken first. Their share in the collection is about 11%. Unless noted, calls follow the shape of the dose curve; as a rule, active = well fitted inhibition curve with a large enough effect (not every such curve was filed as active); inconclusive = small, poorly fitted or top-dose-only effect, or another doubt; inactive = no such curve, though single readings can be large or run the other way. Unless noted, % is scaled to controls: 0 for no effect and ±100 for the full control effect.

SMILES | ALDH1A1 block | IMPase Li cell | IMPase cell inh | HPGD block | PNC assembly inh
Cc1cccc2cc(C(c3nnnn3CC3CCCO3)N3CCCc4ccccc43)c(=O)[nH]c12 (centres undefined) | 1.12µM* | -2.2%[38.3 µM] | 5.1 | -6.4% | 11.1
CCn1cc(C(=O)OC)c(=O)c2cc(S(=O)(=O)N(C)C3CCCCC3)ccc21 | ? | -1.4% | / | / | /
CC1(C)CC(=O)c2c(oc3c(Cl)cc(NS(=O)(=O)c4ccc(Cl)cc4)cc23)C1 | / | / | -1.5 | / | /
COc1c(Cl)cc(C(=O)Nc2ccccc2-c2ccccc2)cc1Cl | 12.6µM* | 10.9%[38.3 µM] | 7.0 | -20.2% | 68.4
COc1ccccc1NC(=O)CN1C(=O)CCS(=O)(=O)c2ccccc21 | 2.2% | 3.5% | 6.2 | -11.5% | ?
Cc1cc(C)n2nc(C(=O)Nc3nccs3)nc2n1 | 1.7% | 6.9%[38.3 µM] | -1.8 | -5.6% | 13.3
Cc1cc(NS(=O)(=O)c2ccc(NC(=O)COc3c(C)ccc(C)c3C)cc2)nc(C)n1 | / | / | 3.9 | / | /
N[C@@H](Cc1cccnn1)C(=O)O | 2.2%[13.5 µM] | -11.4% | / | -0.7% | /
Cc1ccc(S(=O)(=O)N2CCC(=O)N(CCOCc3cccc(C(F)(F)F)c3)CC2)cc1 | -6.0% | 1.8% | / | -2.3% | -81.3*
Cc1cc(NC(=O)CSc2nnc(-c3ccccc3)c(-c3ccccc3)n2)no1 | 2.1% | 10.0% | / | / | /
Cc1sc(NC(=S)Nc2ccc(F)cc2)c(C(N)=O)c1C | 10µM* | 0.7% | / | / | /
COc1ccc(S(=O)(=O)n2oc(=O)cc2-c2ccccc2)cc1 | ? | 25.6%[38.3 µM] | 7.5 | -14.0% | ?
CCSc1nnc(NC(=O)c2nn(C(C)C)c(=O)c3ccccc23)s1 | 25.1µM* | 1.0% | -5.4 | -15.9% | ?
CSCC[C@@H](Nc1nc(-c2ccccc2)nc2c1oc1ccccc12)C(=O)O | 11.2µM* | -3.6%[38.3 µM] | 1.7 | -12.3% | 20.0
O=C(N/N=C\C=C\c1ccco1)c1cc(-c2ccc3ccccc3c2)n[nH]1 | 0.0% | 13.3% | 10.2 | 31.6µM* | 4.6
CCCCC(=O)Nc1nnn(CCC)n1 | 12.3% | 23.4%[38.3 µM] | 1.3 | 5.5% | 24.0
CC(/C=N/NC(=O)c1ccco1)=C\c1ccccc1 | -8.9% | 0.9% | / | / | /
Cc1ccc(CN2CCN(Cc3cc(=O)c4ccccc4[nH]3)CC2CCO)o1 (centres undefined) | 17.8µM* | 16.1% | / | / | /
COc1ccc(/C=N/NC(=O)CCc2c(C)n[nH]c2C)cc1O | -3.6% | 4.4%[38.3 µM] | -8.0 | -9.8% | 15.0
CC(=O)N1C2(C=CC1(C)C(=O)NCc1ccc(C)o1)CCCCC2 (centres undefined) | 22.4µM* | 2.3% | / | -10.0% | /
COc1ccccc1NC(=S)NC(=O)c1c(-c2ccccc2Cl)noc1C | 0.891µM* | 5.0% | / | / | /
O=C(CCc1nc2ccccc2[nH]1)N1CCc2ccccc2C1 | -2.7% | 4.9% | / | -17.9% | -91.3*
CC(C)N(CCC(=O)c1ccc2ccccc2c1)Cc1ccccc1 | 0.282µM* | 13.1% | 5.6 | ? | /
O=C(OCc1nnc(-c2ccccc2)o1)c1cc2ccccc2cc1O | 3.1% | 10.2% | / | / | /
O=C(c1cccs1)N1N=C(c2ccc(O)cc2)CC1c1ccccc1 (centres undefined) | 14.9% | 13.7% | / | -10.7% | 52.9
SMILES | ALDH1A1 block | IMPase Li cell | IMPase cell inh | HPGD block | PNC assembly inh
NC(N)=Nc1nc(C2COc3ccccc3O2)cs1 (centres undefined) | 6.6% | 5.2% | 11.8 | -15.4% | 17.7
O=C(/C=C/c1ccco1)OCc1nnc(-c2ccc(Cl)cc2)o1 | 25.1µM* | 11.5% | / | / | /
O=C(Nc1ccc(S(=O)(=O)NCC2CCCO2)cc1)c1cnccn1 (centres undefined) | 2.2% | 16.0% | / | / | /
CCOC(=O)c1ccc(S(=O)(=O)Nc2nc3cc(S(=O)(=O)NC4=NCCCCC4)ccc3s2)cc1 | 25.1µM* | 2.0% | / | / | /
CCN(CC)C(=O)Cn1c(=O)n(CCCC(=O)NCc2ccccc2)c(=O)c2sccc21 | 6.8% | 0.9% | / | / | /
CCCS(=O)(=O)Nc1cc(C(F)(F)F)ccc1OCCOC | ? | 32.2%[38.3 µM] | 3.9 | -9.9% | 14.1
CCOC(=O)C1=C(CC)Nc2ccccc2N=C1NC(=O)c1ccc(S(=O)(=O)N2CCOCC2)cc1 | 14.1µM* | 11.1% | / | / | /

Compound activity deposited in PubChem BioAssay by National Center for Advancing Translational Sciences (NCATS).
